According to the supplement of paper PMC6555819:

Tested on: PPARg:RXRa 270nM:90nM, anti-RXR (NR concentration 270 nM, RXRa partner concentration 90 nM)
Experiment: PBM binding z-score (relative to random genomic background probes); higher = stronger binding; sequences stand for … in GC…GCGATTGACAGCGTAGAATGAAGG
Summary of the method: (§1)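 On custom Agilent 4×180K arrays, double-stranded probes with 34-nt variable regions carried direct-repeat seeds, single-nucleotide variants, half-site ablations or random human genomic background. Ligand-free nuclear receptor dimers were applied for 1 h, and binding was read with antibodies against each partner (one per run). Binding z-scores come from regression-normalized fluorescence, with the random background probes as reference.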

Sequence	PBM binding z-score
CGATCTAGGTCACCAGGACAGTGAAGAGGTTGGA	6.67
CGAACTAGATCACCAGGACAGTGAAGAGGTTGGA	-0.0755
CGAACTAGGTCACCTGGACAGTGAAGAGGTTGGA	6.5
ATATGTAGGTTAGGGTCTTTCAGAAAGTAGGGAA	3.87
CGAACTAGGTCAAAGGACAGTGGAAGGCGACGTA	8.34
CGAACTAGGTCACCAGGACAGTGCAGAGGTTGGA	6.83
CGAACTAGGTCAAAGGACAGTGATAGGCGACGTA	8.27
ATATGTAGGTTAGTGTCATTCAGAAAGTAGGGAA	3.57
CGTACTAGGTCACCAGGACAGTGAAGAGGTTGGA	6.32
ATATGTAGGTTAGGCTCATTCAGAAAGTAGGGAA	2.43
ATATGCAGGTTAGGGTCATTCAGAAAGTAGGGAA	4.1
CGAACTAGGTCACCAGGAGAGTGAAGAGGTTGGA	6.73
CGAACTAGGTCAAATGACAGTGAAAGGCGACGTA	6.78
CGAACTAGGTCAAAGGACAGTGACAGGCGACGTA	8.72
ATAAGTAGGTTAGGGTCATTCAGAAAGTAGGGAA	7.06
CGAACTAGGTCACCAGGACAGTAAAGAGGTTGGA	7.03
ATATGTAGGTGAGGGTCATTCAGAAAGTAGGGAA	6.55
CGAACTAGGTCAGCAGGACAGTGAAGAGGTTGGA	5.16
CGAACTAGGTCAAAGGACAATGAAAGGCGACGTA	8.49
CGATCTAGGTCAAAGGACAGTGAAAGGCGACGTA	8.3

Sequence	PBM binding z-score
ATATGTAGGTTAGAGTCATTCAGAAAGTAGGGAA	4.03
CGAACTAGGTCACCAGGACAGTGAAGAGGTTGGA	7
ATATGTAGGCTAGGGTCATTCAGAAAGTAGGGAA	4.76
CGAACTTGGTCACCAGGACAGTGAAGAGGTTGGA	0.47
ATATGTAGGTTAGGGGCATTCAGAAAGTAGGGAA	5.21
ATATGTAGGTTAGGGTCATTAAGAAAGTAGGGAA	6.59
ATATGTAGGTTTGGGTCATTCAGAAAGTAGGGAA	2.64
ATATGTAAGTTAGGGTCATTCAGAAAGTAGGGAA	3.41
ATATGAAGGTTAGGGTCATTCAGAAAGTAGGGAA	4.02
CGAACTAGGTCAATGGACAGTGAAAGGCGACGTA	6.17
CGAACTAGGTAACCAGGACAGTGAAGAGGTTGGA	2
ATATGGAGGTTAGGGTCATTCAGAAAGTAGGGAA	4.47
CGAACTAGGTCACCAGGGCAGTGAAGAGGTTGGA	6.86
CGAACTAGGTCACCAGGACATTGAAGAGGTTGGA	7.05
CGAACTAGGTCAAAGGACAGCGAAAGGCGACGTA	8.88
CGAACTAGGCCACCAGGACAGTGAAGAGGTTGGA	2.28
CGAACTAGGGCACCAGGACAGTGAAGAGGTTGGA	3.54
CCAACTAGGTCACCAGGACAGTGAAGAGGTTGGA	6.53
CGAACTAGGTCAAAGTACAGTGAAAGGCGACGTA	7.61

Tested on: PPARg:RXRa 30nM:10nM, anti-RXR (NR concentration 30 nM, RXRa partner concentration 10 nM)
Experiment: as above
Summary of the method: as §1

Sequence	PBM binding z-score
CGATCTAGGTCACCAGGACAGTGAAGAGGTTGGA	4.33
CGAACTAGATCACCAGGACAGTGAAGAGGTTGGA	-0.0214
CGAACTAGGTCACCTGGACAGTGAAGAGGTTGGA	4.2
ATATGTAGGTTAGGGTCTTTCAGAAAGTAGGGAA	1.72
CGAACTAGGTCAAAGGACAGTGGAAGGCGACGTA	8.02
CGAACTAGGTCACCAGGACAGTGCAGAGGTTGGA	4.82
CGAACTAGGTCAAAGGACAGTGATAGGCGACGTA	8.49
ATATGTAGGTTAGTGTCATTCAGAAAGTAGGGAA	1.5
CGTACTAGGTCACCAGGACAGTGAAGAGGTTGGA	3.8
ATATGTAGGTTAGGCTCATTCAGAAAGTAGGGAA	0.952
ATATGCAGGTTAGGGTCATTCAGAAAGTAGGGAA	1.99
CGAACTAGGTCACCAGGAGAGTGAAGAGGTTGGA	4.58
CGAACTAGGTCAAATGACAGTGAAAGGCGACGTA	5.35
CGAACTAGGTCAAAGGACAGTGACAGGCGACGTA	8.9
ATAAGTAGGTTAGGGTCATTCAGAAAGTAGGGAA	4.72
CGAACTAGGTCACCAGGACAGTAAAGAGGTTGGA	4.73
ATATGTAGGTGAGGGTCATTCAGAAAGTAGGGAA	4.94
CGAACTAGGTCAGCAGGACAGTGAAGAGGTTGGA	2.12
CGAACTAGGTCAAAGGACAATGAAAGGCGACGTA	8.29
CGATCTAGGTCAAAGGACAGTGAAAGGCGACGTA	8.39

Sequence	PBM binding z-score
ATATGTAGGTTAGAGTCATTCAGAAAGTAGGGAA	1.69
CGAACTAGGTCACCAGGACAGTGAAGAGGTTGGA	4.54
ATATGTAGGCTAGGGTCATTCAGAAAGTAGGGAA	3.09
CGAACTTGGTCACCAGGACAGTGAAGAGGTTGGA	-0.456
ATATGTAGGTTAGGGGCATTCAGAAAGTAGGGAA	2.78
ATATGTAGGTTAGGGTCATTAAGAAAGTAGGGAA	4.1
ATATGTAGGTTTGGGTCATTCAGAAAGTAGGGAA	1.4
ATATGTAAGTTAGGGTCATTCAGAAAGTAGGGAA	1.15
ATATGAAGGTTAGGGTCATTCAGAAAGTAGGGAA	1.82
CGAACTAGGTCAATGGACAGTGAAAGGCGACGTA	3.76
CGAACTAGGTAACCAGGACAGTGAAGAGGTTGGA	0.303
ATATGGAGGTTAGGGTCATTCAGAAAGTAGGGAA	1.89
CGAACTAGGTCACCAGGGCAGTGAAGAGGTTGGA	4.52
CGAACTAGGTCACCAGGACATTGAAGAGGTTGGA	4.88
CGAACTAGGTCAAAGGACAGCGAAAGGCGACGTA	9.93
CGAACTAGGCCACCAGGACAGTGAAGAGGTTGGA	0.382
CGAACTAGGGCACCAGGACAGTGAAGAGGTTGGA	1.13
CCAACTAGGTCACCAGGACAGTGAAGAGGTTGGA	3.83
CGAACTAGGTCAAAGTACAGTGAAAGGCGACGTA	7.01
